# Reference: PubChem BioAssay AID463095 (Sanford-Burnham Center for Chemical Genomics, 2010)
# The list shows a part of the results. The source made the active and inactive calls.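 The calls were made as follows: active = proliferation increase above 40% at any of the four tested concentrations; inactive = the rest.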
# Experiment: MIN6 insulinoma cell replication enhancers – MIN6 cells, mouse, confirmation (AID 463095)
# Conditions: MIN6 beta-cell proliferation, ATPlite luminescence, 48 h; series mostly up to 50 µM; proliferation increase: at the top concentration
row,SMILES,proliferation increase
1,COC(=O)COc1cc(C)cc2oc(=O)c3c(c12)CCCC3,2.6% (inactive)
2,O=C(N/N=C/c1c(O)n(Cc2ccccc2)c(=O)[nH]c1=O)c1ccccc1,0.3% (inactive)
3,c1cc2c(cc1CCNC1CCCCCC1)OCO2,-3.3% (inactive)
